# From PubChem
# In the library only some 9.4% were active in any assay of this set; here they are far more common.
# SMN2 splice enh = increases expression of the SMN2 splice variant. HEK293 SMN2-luciferase splicing reporter, luminescence, 30-36 h. Potency, µM (doses to about 46.1 µM), for the others: at the highest dose activity change, positive = activation, most hits filed as activators. 210,000 tested, 2.8% active. AID 1458; also: % of control where 0% means no effect; nearly all actives have a fitted effect of over 55% in size
#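 qHTS luciferase splicing reporter: luminescence rises when SMN2 exon 7 is included in transfected HEK293 cells. Compound exposure lasted 30-36 h at 37C, with 4.5 mM final sodium butyrate as control, followed by a ONE-Glo read.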
# ELG1 DNA repair = ELG1-dependent DNA repair inhibition. HEK293T ELG1-luciferase reporter, luminescence, 16 h; DNA damage induced by 5-fluorouridine. Potency, µM (titrated, usually from 46.1 µM), inactives show at the top dose activity change, negative = inhibition, most hits filed as inhibitors. 330,000 tested, 2.3% active. AID 504467; also: % is scaled to controls: 0 for no effect and ±100 for the full control effect; nearly all actives have a fitted effect of over 55% in size
#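 DMSO vehicle served as the neutral condition. Each well held 2,000 cells given 5-fluorouridine plus compound; after 16 hr at 37 °C/5% CO2, ONE-Glo was added and luciferase measured 30 min later.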
# Rab9 prom act = activators of Rab9 promoter; Potency, µM (top dose mostly 9.22 µM), without a hit: top-dose activation, negative = inhibition, actives largely listed as activators; 320,000 tested, 2.8% active; Huh7 Rab9 promoter-luciferase reporter, luminescence, 24 h; also: % of control where 0% means no effect; nearly all actives have a fitted effect of over 60% in size
#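 Cell-based reporter: Huh7 stable for Rab9 promoter-driven luciferase, plated in reduced-serum medium with 10% FBS at 1500 cells/well, compound-treated 24 h at 37 °C, luminescence read after 10 min reagent.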
# NPC1 prom act = activates the NPC1 promoter | Huh7 NPC1 promoter luciferase reporter, 24 h | Potency, µM (highest dose often 9.22 µM), for inactives: at the top dose activation, most hits filed as activators | 320,000 tested, 2.4% active | AID 485313; also: % of control where 0% means no effect; nearly all actives have a fitted effect of over 60% in size
#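 In 1536-well qHTS, Huh7 cells harboring an NPC1 promoter–luciferase construct received compound for 24 h; activation was quantified by luminescence following luciferase reagent addition.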
# ELG1 genotoxic = genotoxicity induction in ELG1-luciferase HEK293T cells. HEK293T ELG1-luciferase reporter, luminescence, 16 h. Potency, µM (doses to about 46 µM), inactives show top-dose activity change, positive = activation, usual class: activators. 330,000 tested, 1.3% active; also: % of control where 0% means no effect; nearly all actives have a fitted effect of over 60% in size
#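 Genotoxicity was scored as increased ELG1-luciferase reporter signal, measured by ONE-Glo luminescence (30 min, room temperature). Compound or vehicle exposure of the HEK293T reporter cells lasted 16 hr at 37°C.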
# FLuc counter = counter-screen for miR-21 project: firefly luciferase inhibitors or activators; purified FLuc, Km substrates, luminescence inhibition; Potency, µM (titrated, usually from 57.5 µM), without a hit: top-dose activity change, negative = inhibition, hits mostly inhibitors; 360,000 tested, 6.9% active; AID 588342;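 also: plate controls were vehicle for no effect and reference inhibitor for full effect; nearly all actives have a fitted effect of over 55% in size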
# Target sequence (P08659 whole entry, looked up): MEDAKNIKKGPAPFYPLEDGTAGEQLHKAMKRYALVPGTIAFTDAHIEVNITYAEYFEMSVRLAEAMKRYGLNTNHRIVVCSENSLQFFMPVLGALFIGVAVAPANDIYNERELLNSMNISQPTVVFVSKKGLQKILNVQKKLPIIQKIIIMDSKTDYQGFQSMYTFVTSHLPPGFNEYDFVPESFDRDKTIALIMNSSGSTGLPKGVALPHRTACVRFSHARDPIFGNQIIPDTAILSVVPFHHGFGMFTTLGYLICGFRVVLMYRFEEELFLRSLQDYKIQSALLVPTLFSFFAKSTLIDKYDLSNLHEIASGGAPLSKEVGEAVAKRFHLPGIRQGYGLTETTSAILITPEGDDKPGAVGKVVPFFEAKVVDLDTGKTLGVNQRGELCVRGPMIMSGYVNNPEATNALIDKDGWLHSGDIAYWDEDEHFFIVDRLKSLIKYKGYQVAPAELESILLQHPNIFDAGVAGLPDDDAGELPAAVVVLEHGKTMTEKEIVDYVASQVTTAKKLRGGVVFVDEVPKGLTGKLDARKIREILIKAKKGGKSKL
#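 Biochemical qHTS of compounds, final roughly 60 µM downward over six points, against 10 nM purified firefly luciferase using Km concentrations of substrates (10 uM D-luciferin, 10 uM ATP) in Tris acetate pH 7.5 buffer; luminescence output.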
# Starred values were filed as active, the others as inactive; ? = inconclusive; · = not tested or not shown; [ ] = another dose, or the depositor's remark. Calls follow the shape of the dose curve; as a rule, active = well fitted curve in the direction sought with a large enough effect; inconclusive = small, poorly fitted or top-dose-only effect, or another doubt; inactive = no such curve, though single readings can be large; an effect the other way counts as inactive or inconclusive. Potency is read from the fitted curve at half-maximal effect.
SMILES,SMN2 splice enh,ELG1 DNA repair,Rab9 prom act,NPC1 prom act,ELG1 genotoxic,FLuc counter
C/C(=N\NC(=O)c1cccc(N/N=C(\C)c2ccccc2)c1)c1ccccc1,20µM*,?,?,?,13%,13µM*
CC(CO)(CO)Nc1ncnc2ccccc12,-22%[9.22 µM],·,·,·,·,·
O=C(O)[C@H]1O[C@H]1C(=O)O,-13%[9.22 µM],·,·,·,·,·
CC1CCN(Cc2c(C(=O)N/N=C/c3cc(Br)ccc3O)nnn2-c2nonc2N)CC1,·,2.6µM*,-32%,-12%,0%,2%
COc1ccc(-c2nsc3c(N4CCCCC4)ncnc23)cc1,-73%,?,?,?,?,0.085µM*
Cc1cc(C)cc(NC(=O)Nc2ccc3c(c2)N(C)C(=O)CS3)c1,-11%,?,-2%,-2%,-16%,?
O=C(COc1ccccc1)Nc1cccc(-c2nc3cc4ccccc4cc3[nH]2)c1,1.8µM*,?,0.79µM*,0.63µM*,?,0.54µM*
O=C(Cc1ccccc1)Nc1c(C(=O)Nc2ccccc2F)oc2ccccc12,5%,·,·,·,·,2%
COc1cccc(/C=C/C(=O)c2ccc3c(c2)OCO3)c1OC,·,?,27%,20%,?,0.95µM*
CCCSc1nn2c(=O)c3ccccc3nc2s1,35µM*,?,2µM*,4µM*,2.9µM*,7.6µM*
N#Cc1c(N2CCN(C(=O)c3ccccc3)CC2)nc(-c2ccccc2)c2c1CCCC2,-10%,?,0%,1%,-13%,3%
CN(Cc1ccccc1)c1nc2c(S(=O)(=O)c3ccccc3)nnn2c2ccsc12,·,·,·,·,·,7%
O=[N+]([O-])c1ccccc1/C=C/C=N/N1CCCCC1,16µM*,?,2.2µM*,?,4.6µM*,11µM*
CCn1cc(C(=O)NCc2ccc(C)cc2)c(=O)c2cc(S(=O)(=O)N3CCCCCC3)ccc21,·,·,·,·,·,-13%
Cc1cc(C(=O)COC(=O)c2ccc(NC(=O)CC#N)cc2)c(C)n1CCc1ccc(F)cc1,·,13%,0%,10%,0%,0%
Nc1c(C(=O)Nc2ccc(Cl)c(C(F)(F)F)c2)sc2nc(-c3ccncc3)ccc12,-2%,·,·,·,·,0%
Cc1cccc(-c2cc3c(N=O)c4ccccc4c-3n[nH]2)c1,3.2µM*,?,1.3µM*,0.71µM*,?,0.54µM*
CC1=C(c2ccc(F)cc2)[N+](=O)C(C)(C)N1[O-],·,12%,-2%,-5%,-1%,27µM*
O=C1N=C(c2ccccc2)S/C1=C\c1cccs1,3%,?,19%,24%,?,3.8µM*
CC(=O)Nc1ccc(S(=O)(=O)Nc2nc3cc4c(cc3nc2Cl)OCCO4)cc1,·,0%,-4%,0%,2%,19µM*
Cc1nn2c3ccccc3nc2c2ccccc12,18%,?,-5%,1%,4%,?
CCc1ccc(Nc2ncc3c(n2)CC(C)CC3=O)cc1 (stereo not given),·,?,1.3µM*,2µM*,?,?
CCOC(=O)c1cccc(NC(=O)c2cc3c(=O)n(Cc4ccccc4)ccc3nc2C)c1,·,·,·,·,·,1%
O=C(Nc1cccc(C(F)(F)F)c1)c1cc2nc(-c3ccccc3)cc(C(F)(F)F)n2n1,-4%,·,·,·,·,-4%
CCOC(=O)c1ccc(NC(=O)C2=C(C)Nc3nc(SCc4ccc(Cl)cc4)nn3C2c2ccc(OC)cc2)cc1 (stereo not given),5%,·,·,·,·,0%
SMILES,SMN2 splice enh,ELG1 DNA repair,Rab9 prom act,NPC1 prom act,ELG1 genotoxic,FLuc counter
COC(=O)c1ccc(CC(=O)c2nc3ccccc3s2)cc1,1%[1.84 µM],?,2.8µM*,?,?,3µM*
Cc1ccc(OCCNC(=O)c2ccc(COc3ccccc3)o2)cc1,·,2%,1%,-2%,8%,-8%
C=CCOc1c(Br)cc(/C=N/Nc2ccc(C(=O)O)cc2)cc1OCC,8.9µM*,?,3.5µM*,2.8µM*,?,30µM*
CC(=O)c1cccc(NC(=O)Nc2ccc(C(=O)N3CCCC3)cc2)c1,-2%,6.5µM*,13%,26%,-19%,6.7µM*
COc1ccc(-c2cc(C(=O)Nc3ccc(OC)cc3OC)no2)cc1,·,4%,2%,1%,-1%,-3%
COc1ccc(CCN2CCCC(CN(C)C(=O)c3ccoc3)C2)cc1 (stereo not given),·,?,2.2µM*,2.5µM*,16µM*,15µM*
Cc1ccc(-c2nc3cc(C(C)C)ccc3o2)cc1NC(=O)c1cccs1,-6%,·,·,·,·,1.9µM*
CCOc1ccc(C(=O)Nc2ccc(N3CCCC3)cc2)cc1,-7%,?,0%,0%,4%,?
O=C(Nc1cccc(Cl)c1)Nc1ccccc1C(=O)NCc1ccco1,9%,3%,7%,3%,1%,19µM*
Cc1ccc(C(=O)Nc2nc(C)c(C(=O)N(C)C)s2)o1,·,?,?,29%,?,?
CCC(C)c1ccc2oc(-c3ccc(NC(=O)Cn4cnc5c(=O)n(C)c(=O)n(C)c54)cc3)nc2c1 (stereo not given),-48%,?,?,23%,7%,12µM*
O=C(CCCCn1c(=O)c2ccccc2n(CC(=O)Nc2ccc(F)cc2F)c1=O)NCCc1ccccc1,8%,·,·,·,·,-2%
Cc1cccc(-c2c3c(=O)n(C)c(=O)n(C)c3cn2-c2cc(N)c(Cl)cc2Cl)c1,0%,·,·,·,·,3%
CCCCCC(=O)OCCc1c(C)nc2nc[nH]n2c1=O,13%,-5%,-18%,1%,-2%,-17%
COc1cccc(-c2nnc(-c3ccc(C(F)(F)F)cc3)o2)c1,22µM*,?,?,?,?,?
COC(=O)c1ccccc1NC(=O)Cn1ncc2c(C)n(Cc3ccc(F)cc3)c(C)c2c1=O,-23%,·,·,·,·,-3%
CN(C)c1ccc(/C=N/NC(=O)c2ccccc2O)o1,1%,?,5%,-3%,2%,21µM*
CCCOc1cccc(-c2cc(-c3n[nH]c(=S)n3CC)c3ccccc3n2)c1,-13%,-16%,-2%,-2%,-3%,17µM*
CCN1CCN(CC(=O)Nc2cc(S(=O)(=O)N3CCCCC3)ccc2Cl)CC1,·,-12%,·,·,-1%,·
Cc1nc2c(-c3ccc(Cl)cc3)c(C)[nH]n2c(=O)c1Cc1ccccc1,·,4.1µM*,-26%,-36%,-16%,?
Cc1cc(NC(=O)C2CCCN(S(=O)(=O)c3cn(C)cn3)C2)ccc1Br (stereo not given),·,·,·,·,·,-3%
CN(/N=C/c1c[nH]c2ccccc12)c1cnn(-c2ccc(F)c(Cl)c2)c(=O)c1Cl,8%,-7%,11%,-1%,3%,13µM*
O=c1c(S(=O)(=O)c2ccccc2)cn(Cc2cccc(F)c2)c2cc(N3CCOCC3)c(F)cc12,·,·,·,·,·,-9%
Cc1cccc(C)c1NC(=O)c1sc(-n2nc(C)c(Cc3ccccc3)c2C)nc1C,·,·,·,·,·,-3%
